High-throughput results from PubChem BioAssay.
This is a sample that favours compounds with a hit; in the whole collection about 2.2% have one here.
Statin myotox sup = suppression of simvastatin myotoxicity | hit rate 0.78% among 330,000 | C2C12 myotubes + simvastatin, ATP luminescence, 48 h; scaled: DMSO 0, geranylgeraniol control 100 | rescue of ATP level, % at 7.49 µM;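 active means mean ATP rescue above about 67%, or every replicate alone reaching that limit, limit read from the data, passing the limit was not always enough; inconclusive means no clear call, values can overlap the other calls; inactive means mean under the limit and some replicate under it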;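 further: myotubes were challenged with 10 µM simvastatin during compound exposure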
DENV2 CPE = DENV2-induced cell death inhibition | DENV2-infected cells, cytopathic effect rescue, plate reader | CPE inhibition, % at 9.99 µM | hit rate 1.7% among 350,000; in the data active means CPE inhibition above about 20%, passing the limit was not always enough; inconclusive means no clear call, values can overlap the other calls; tested in BHK-21 cells;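 further: 0% = median of neutral control wells and 100% = median of positive control wells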
miR122 inh = inhibitors of miR-122 in Huh7 cells | Huh7 miR-122 Renilla luciferase sensor, 48 h; neutral wells = 0, positive control = 100 | activation (reporter increase), % at 12.5 µM | hit rate 0.3% among 340,000 | AID 602342;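 active means mean replicate activation score at least 90 and every replicate individually at or above 90; inconclusive means only one of the two criteria met; inactive means neither criterion met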;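 further: higher luciferase means less miR-122 activity so hits act as miR-122 inhibitors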
PvdQ inh = P. aeruginosa PvdQ acylase inhibition | purified PvdQ acylase, fluorescence plate reader | inhibition, % at 10 µM | hit rate 0.063% among 340,000 | AID 488965; in the data active means inhibition above about 30%, passing the limit was not always enough; inconclusive means no clear call, values can overlap the other calls;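 further: 0% = vehicle neutral wells and 100% = reference inhibitor wells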
PGC1a acetyl inh = modulators of PGC1a acetylation. U2OS PGC1a acetylation, AlphaScreen anti-acetyl-lysine; with virally co-expressed GCN5 acetyltransferase. inhibition, % at 15.6 µM. hit rate 0.17% among 350,000;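 active means every replicate shows inhibition of at least 40%; inconclusive means mean inhibition at least 40% but some replicate below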;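 further: 0% = neutral control wells and 100% = positive control wells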
The depositor's hits bear a star; ? = inconclusive; · = not tested or not shown; ! = not active in a repeat; [ ] = remark or other dose.

SMILES	Statin myotox sup	DENV2 CPE	miR122 inh	PvdQ inh	PGC1a acetyl inh
CCS(=O)(=O)Nc1ccc2c(c1)C(=O)N(C)C[C@H](OC)[C@@H](C)CN(CCC(F)(F)F)[C@@H](C)CO2	1	7	·	·	8
O=C(Nc1ccc2c(c1)[C@H]1C[C@@H](CC(=O)N3CCCCC3)O[C@@H](CO)[C@H]1O2)C1CCC1	-1	26*	3[16.7 µM]	·	-6
O=C(NCc1ccco1)c1ccc2c(=O)n(CC3CCCO3)c(=S)[nH]c2c1 (stereo not given)	91*	·	-3	-6	-2
Cc1ccc(S(=O)(=O)N(C)C[C@@H]2OCCCC[C@H](C)Oc3ccc(NS(C)(=O)=O)cc3C(=O)N([C@H](C)CO)C[C@@H]2C)cc1	·	57*	9[16.7 µM]	·	-8
CO[C@H]1CN(C)C(=O)c2cc(C#N)ccc2OC[C@H]2O[C@@H](CC[C@H]2OC)CCN(C)C(=O)[C@@H]1C	-3	1	·	·	-10
COc1ccccc1-c1cn(CC[C@H]2CC[C@H](NC(=O)CCN3CCCCC3)[C@H](CO)O2)nn1	4	-1	·	·	-3
COc1ccc(CN(C)C[C@@H]2OCCCC[C@H](C)Oc3ccc(NS(=O)(=O)c4ccccc4)cc3C(=O)N([C@H](C)CO)C[C@H]2C)cc1	·	32*	-13[16.7 µM]	·	-4
COc1ccc(NC(=O)N2[C@@H]3CNC[C@H]2C3c2ccc(-c3ccc(C)cc3)cc2)cc1 (stereo not given in full)	·	33*!	·	·	·
Cc1noc(C)c1NC(=O)Nc1ccc2c(c1)C(=O)N([C@H](C)CO)C[C@@H](C)[C@H](CN(C)Cc1ccc(Cl)c(Cl)c1)OCCCC[C@H](C)O2	·	23*	-10[16.7 µM]	·	-3
N#C[C@@H]1[C@@H](c2ccccc2C2=CCCC2)[C@H](CO)N1C(=O)C1CCOCC1	·	1	·	·	-7
O=C(C[C@@H]1CC[C@H]2[C@@H](COC[C@@H](O)CN2Cc2ccc(Oc3ccccc3)cc2)O1)Nc1nccs1	100*	-4	-14[16.7 µM]	·	-3
C[C@H](CO)N1C[C@H](C)[C@H](CN(C)Cc2ccc(C(F)(F)F)cc2)Oc2ccc(NC(=O)Nc3cccc4ccccc34)cc2CC1=O	2	42*	-10[16.7 µM]	·	-6
CO[C@H]1CN(C)C(=O)c2cc(NC(=O)c3ccc4c(c3)OCO4)ccc2OC[C@@H](C)N(CC2CC2)C[C@@H]1C	2	-1	·	·	1
O=C(Cn1ccc([N+](=O)[O-])n1)NCC1CCCO1 (stereo not given)	·	27*	·	-5	·
O=C(OCCOc1ccc(Br)cc1)c1cnccn1	117*	·	2	-5	-2
COc1cc(CCCN2C(=S)NC[C@@H]2c2ccccc2)cc(OC)c1OC	-1	25*	32	-9	6
NC(=S)Nc1nc2ccccc2[nH]c1=O	·	-1	·	·	·
C=CCn1c(SCC(=O)NCC)nnc1-c1cc2c(s1)CCC(CC)C2 (stereo not given)	3	-7	-10	-4	·
C[C@@H]1CN([C@@H](C)CO)C(=O)c2cc(NC(=O)CCCCCC(=O)Nc3ccccc3N)ccc2O[C@@H]1CN(C)C	·	-1	·	·	7
CCC(=O)N1CC[C@@H]2[C@H](CO)Nc3ccc(-c4cccc(C#N)c4)cc3[C@@H]21	2	137*	11[16.7 µM]	·	0
Cc1ccccc1S(=O)(=O)N1[C@@H]2c3cccc(=O)n3C[C@H]1[C@H](CO)[C@H]2C(=O)N1CCOCC1	4	-2	2[16.7 µM]	·	·
Cc1noc(C)c1S(=O)(=O)Nc1ccc2c(c1)C(=O)N([C@@H](C)CO)C[C@@H](C)[C@H](CN(C)Cc1ccc(C(=O)O)cc1)OCCCC[C@@H](C)O2	·	9	11[16.7 µM]	·	0
CCn1c(C)cc(C(=O)COC(=O)CNC(=O)c2ccco2)c1C	3	61*	3	·	3
COC(=O)C[C@H]1CC[C@@H]2[C@@H](COc3ccc(NC(=O)c4ccc(F)c(F)c4)cc3C(=O)N2C)O1	0	-3	-42[16.7 µM]	·	-8
CC(=O)N(C)C[C@@H]1Oc2ncc(-c3ccc(C(=O)N(C)C)cc3)cc2C(=O)N([C@@H](C)CO)C[C@H]1C	1	13	4[16.7 µM]	·	3
SMILES	Statin myotox sup	DENV2 CPE	miR122 inh	PvdQ inh	PGC1a acetyl inh
O=C1C2C(C(=O)N1Cc1ccco1)C1C=CC2C12CC2 (stereo not given)	3	·	-2	87*	4
O=C(Cc1cn(Cc2ccccc2)c2ccccc12)Nc1ccc(Oc2cccnc2)cc1	·	49*	·	·	·
CC1CCc2nc(NC(=O)c3cc(C(C)(C)C)nn3C)sc2C1 (stereo not given)	-25	19	-1	-3	4
COc1ccc(CN(C)C[C@@H]2Oc3c(NC(=O)c4cc(C)nn4C)cccc3C(=O)N([C@H](C)CO)C[C@H]2C)cc1	5	27*	6[16.7 µM]	·	0
C[C@H](CO)N1C[C@H](C)[C@H](CN(C)C(=O)Nc2ccc3c(c2)OCO3)Oc2ncc(C#Cc3ccc(F)cc3)cc2C1=O	74*	-4	-11[16.7 µM]	·	14
C[C@H]1CN([C@@H](C)CO)C(=O)Cc2cc(NC(=O)Nc3cccc4ccccc34)ccc2O[C@H]1CN(C)S(=O)(=O)c1ccc(Cl)cc1	45	-4	-4[16.7 µM]	·	0
CC(C)CC#Cc1ccc([C@H]2[C@@H](CO)N3CCCCN(C(=O)Nc4ccccc4)C[C@@H]23)cc1	·	·	2[16.7 µM]	·	7
COc1ccc(NC(=O)c2cccc(S(=O)(=O)Nc3ccc(Br)cc3)c2)cn1	-8	-12	103*	-16	-1
CC(C)NC(=O)Nc1ccc2c(c1)C(=O)N([C@H](C)CO)C[C@@H](C)[C@H](CN(C)C(=O)Nc1ccc(C(F)(F)F)cc1)OCCCC[C@@H](C)O2	·	50*	-9[16.7 µM]	·	10
CC(C)[C@@H]1CC2=C(C(=O)OC(C)(C)O2)[C@H](CCc2ccccc2)O1	·	42*	·	·	·
CCOc1cccc2cc(-c3nnc(NCc4ccco4)s3)c(=O)oc12	·	·	-3	-13	·
CC1=CCn2c(=O)c3ccccc3c(=O)n2C1	125*	3	-4	-6	2
Cc1cc(C)c(C#N)c(N2CCCC(C(N)=O)C2)n1 (stereo not given)	170*	·	-16	-16	1
CC(C)NC(=O)N1CC2(C1)[C@@H](c1ccccc1)[C@H](CO)N2C(=O)C1CCC1	·	7	·	·	5
O=C(c1cccc(F)c1)N1CC2(C1)[C@H](c1ccccc1)[C@@H](CO)N2C(=O)C1CCCCC1	·	-7	·	·	-2
C[C@@H]1CN([C@H](C)CO)S(=O)(=O)c2ccc(C#CC3CCCC3)cc2O[C@H]1CN(C)Cc1cccnc1	-148	-2	45[16.7 µM]	·	-3
CN(C)CC#Cc1ccc([C@H]2[C@H]3CN(C(=O)Nc4cc(F)ccc4F)CCCCN3[C@H]2CO)cc1	·	-8	1[16.7 µM]	·	3
C[C@H](CO)N1C[C@H](C)[C@H](CN(C)C(=O)c2ccncc2)OCCCC[C@H](C)Oc2ccc(NS(=O)(=O)c3ccccc3)cc2C1=O	·	6	-3[16.7 µM]	·	2
O=C(Nc1cccc(-n2cnnn2)c1)C1CCCN(Cc2cccc(C(F)(F)F)c2)C1 (stereo not given)	-8	-6	52	-7	·
Cc1noc(C)c1NC(=O)Nc1ccc2c(c1)CC(=O)N([C@H](C)CO)C[C@@H](C)[C@H](CN(C)Cc1ccc3c(c1)OCO3)O2	6	10	0[16.7 µM]	·	1
